What all share (test): NCI-60 one-dose screen, 48 h (100 = growth as untreated, 0 = no growth, -100 = all killed)
Common to all, as to settings: 10 µM unless noted

In assay [1] the test system is NCI-H23 lung.
The test system of assay [2] is NCI-H226 lung.
The subject of assay [3] is NCI-H322M lung.
Assay [4] relates to HOP-62 NSCLC.
The test system of assay [5] is NCI-H460 lung.
Assay [6] concerns HOP-92 NSCLC.
Assay [7] relates to NCI-H522 lung.
For assay [8], the system named is A549/ATCC NSCLC.
Assay [9] concerns 786-0 renal.
The test system of assay [10] is COLO 205 colon.
In assay [11] the test system is DU-145 prostate.
Assay [12] has as its system K-562 leukemia.
Assay [13] relates to MALME-3M melanoma.
The test system of assay [14] is MDA-MB-231 breast.
Assay [15] deals with RXF 393 renal.
The test system of assay [16] is SF-268 CNS.
Assay [17] relates to SF-295 CNS.
The test system of assay [18] is SF-539 CNS.
Assay [19] relates to UACC-257 melanoma.
Assay [20] has as its system M14 melanoma.

Where “and” joins values, the source holds several entries; their conditions need not be identical. Equal values may be shown once. Compounds without any hit were thinned out: in the full panel of roughly 83,000, 20% have a hit.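 96-well plates, one dose, 48 hours. Percent growth reported; active if below 10.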 Calls of active or inactive are those of the source.

For `O=[P+](O)c1cccnc1`, the growth in assay [1] is 103% (inactive); in assay [2] it was 105% (inactive); in [3], 94.9% (inactive); in assay [4], 90.3% (inactive); in assay [5] it was 107% (inactive); in [6], 109% (inactive). Moreover, the growth in [7] is 75.7% (inactive); in assay [8], 101% (inactive); in assay [9], 98.2% (inactive); in [10], 102% (inactive); in [11], 114% (inactive); in assay [12], 99.1% (inactive). Besides, the growth in assay [13] was 106% (inactive); in assay [14] it was 107% (inactive); in [15], 114% (inactive); in [16], 98.2% (inactive); in assay [17], 103% (inactive); in [18], 105% (inactive). For the same compound, the growth in assay [19] is 104% (inactive); in assay [20], 106% (inactive).

Regarding `O=C1CN2CCC1CC2`, the growth in assay [1] was 101% (inactive); in assay [2], 96.8% (inactive); in assay [3], 99.3% (inactive); in assay [4], 93.5% (inactive); in assay [5], 115% (inactive); in assay [6], 106% (inactive). In addition, the growth in assay [7] was 90.3% (inactive); in assay [8], 92.7% (inactive); in assay [9], 88.9% (inactive); in assay [10] it was 116% (inactive); in [11], 103% (inactive); in assay [12], 93.9% (inactive). In addition, the growth in assay [13] is 102% (inactive); in assay [14] it was 108% (inactive); in assay [15] it was 111% (inactive); in assay [16], 99% (inactive); in assay [17] it was 99.9% (inactive); in [18] it was 97.8% (inactive). In addition, the growth is 109% (inactive) in [19] and 104% (inactive) in [20].

On to `COC(=O)C1=CCCN(C)C1`, for which the growth in assay [1] was 104% (inactive) and 101% (inactive); in assay [2] it was 100% (inactive) and 101% (inactive); in assay [3], 96.2% (inactive) and 82.7% (inactive); in assay [4] it was 109% (inactive); in [5], 110% (inactive) and 106% (inactive); in assay [6] it was 76.9% (inactive). In addition, the growth in [7] is 96.8% (inactive) and 73.1% (inactive); in [8] it was 101% (inactive); in assay [9], 100% (inactive) and 101% (inactive); in assay [10], 114% (inactive) and 121% (inactive); in assay [11], 111% (inactive) and 112% (inactive); in assay [12], 93.2% (inactive) and 104% (inactive). Also, the growth in assay [13] was 96.2% (inactive) and 109% (inactive); in assay [14], 115% (inactive) and 107% (inactive); in [15], 102% (inactive) and 106% (inactive); in [16] it was 116% (inactive) and 104% (inactive); in [17], 97.9% (inactive) and 98.3% (inactive); in [18], 103% (inactive) and 109% (inactive). Besides, the growth is 96.8% (inactive) in assay [19]; 98% (inactive) and 100% (inactive) in assay [20].

In the case of `N#CC(NC(=O)CCl)=C(Cl)Cl`, the growth in assay [1] is 28.5% (inactive); in assay [2] it was 70.8% (inactive); in [3] it was 78.6% (inactive); in assay [4], 73.2% (inactive); in assay [5], 50.7% (inactive); in assay [6], -71.5% (active). Besides, the growth is -84.4% (active) in assay [7]; 66.8% (inactive) in assay [8]; -72.2% (active) in [9]; -90.4% (active) in assay [10]; 44.1% (inactive) in [11]; -23.6% (active) in [12]. Besides, the growth in assay [13] is -79.1% (active); in assay [14] it was 1.44% (active); in assay [15], -78% (active); in [16] it was 28.9% (inactive); in assay [17], 89.9% (inactive); in [18], 5.84% (active). Further, the growth is 3.34% (active) in [19] and -91.1% (active) in assay [20].

`CC[PH+](CC)CC.O=COC1OC([S-])C(OC=O)C(OC=O)C1OC=O.[Au+]` (stereo not given): the growth in assay [1] is -57.3% (active); in assay [2] it was -66.7% (active); in assay [3], -95.9% (active); in assay [4], -83.1% (active); in [5], -59% (active); in assay [6] it was -86.8% (active). The growth in assay [7] was -75% (active); in assay [8], -76.6% (active); in assay [9], -83.4% (active); in assay [10] it was -84.9% (active); in assay [11], -43.7% (active); in [12], -6.71% (active). Moreover, the growth is -92.1% (active) in assay [13]; -76.3% (active) in assay [14]; -91% (active) in [15]; -78.5% (active) in [16]; -16.3% (active) in assay [17]; -99.2% (active) in assay [18]. The growth was -83.6% (active) in assay [19] and -63.1% (active) in [20].

`CN(C)c1ccc(C=C2C(=O)NC(=O)NC2=O)cc1`: the growth in [1] is 70.8% (inactive); in assay [2], 97.6% (inactive); in assay [3], 123% (inactive); in assay [4] it was 110% (inactive); in assay [5] it was 102% (inactive); in [6], 86.8% (inactive). For the same compound, the growth in [7] is 69.6% (inactive); in assay [8], 92.6% (inactive); in assay [9] it was 109% (inactive); in assay [10], 107% (inactive); in assay [11], 102% (inactive); in [12], 109% (inactive). In addition, the growth in assay [13] was 96.4% (inactive); in assay [14] it was 88.2% (inactive); in assay [15], 94% (inactive); in [16] it was 93.5% (inactive); in [17] it was 95.5% (inactive); in assay [18] it was 96.7% (inactive). For the same compound, the values for the growth in [19] and in assay [20] were -19.7% (active) and 86.5% (inactive), respectively.
